This note sets out measurements from PubChem BioAssay.

Measured potencies and affinities stand elsewhere. Calls of active or inactive are those of the source. Unless noted, how the calls were made is not given here.

One assay deals with Calcium-dependent protein kinase 1 (Plasmodium falciparum (isolate 3D7)) (UniProt P62344). In words: PfCDPK1 kinase inhibitors, biochemical, TCAMS library (AID 1159585; cut-off not given, nearly all actives have IC50 up to about 0.98 µM;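 further: inhibitors leave more ATP so luminescence rises with inhibition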). To be noted: recombinant PfCDPK1, Kinase-Glo ATP depletion luminescence. (In general: Kinase-Glo reads ATP consumption through a luciferase reaction.)
Sequence of Calcium-dependent protein kinase 1 (Plasmodium falciparum (isolate 3D7)) (P62344 whole entry, looked up): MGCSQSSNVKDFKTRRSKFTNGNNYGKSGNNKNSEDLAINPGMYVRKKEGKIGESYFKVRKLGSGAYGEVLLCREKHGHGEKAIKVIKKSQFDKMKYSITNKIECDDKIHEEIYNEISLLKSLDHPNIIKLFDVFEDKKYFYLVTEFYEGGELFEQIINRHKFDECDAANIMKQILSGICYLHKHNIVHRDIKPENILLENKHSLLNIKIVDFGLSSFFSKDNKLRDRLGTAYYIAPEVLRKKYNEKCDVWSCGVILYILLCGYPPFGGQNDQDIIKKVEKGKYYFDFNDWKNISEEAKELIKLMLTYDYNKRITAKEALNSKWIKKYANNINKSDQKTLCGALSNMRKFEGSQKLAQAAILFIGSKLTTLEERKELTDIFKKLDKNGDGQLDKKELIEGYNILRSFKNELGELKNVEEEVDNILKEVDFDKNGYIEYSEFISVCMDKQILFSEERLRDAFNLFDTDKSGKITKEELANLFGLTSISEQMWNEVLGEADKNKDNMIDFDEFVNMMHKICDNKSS
Consider `CCCCCCCCNc1c2ccc(Cl)cc2nc2ccc(OC)cc12`, for which the outcome was inactive. Regarding `Oc1ccc(Cl)cc1CN1CCCC(COC(c2ccc(F)cc2)c2ccc(F)cc2)C1` (stereo not given), the result was inactive. On the same count and under the same terms, the value for `CN1CCN(Cc2ccc(-c3cc4nccc(Nc5ccc(Oc6ccccc6)cc5)c4cc3Cl)o2)CC1` was “inactive”. Still for that read-out and setting: the value for `O=C(NCC1CCN(Cc2ccc(F)cc2)C1)c1cc(-c2cccc(C(F)(F)F)c2)cs1` (stereo not given) was “inactive”; that for `Cn1ccnc1S(=O)(=O)CCNCc1ccc(-c2ccc3ncnc(Nc4ccc(OCc5cccc(F)c5)c(Cl)c4)c3c2)o1` was “inactive”.

For the compound `CCC(CC(NCCCCNC(=O)c1ccc(NC(=O)c2ccc(Cl)cc2)cc1)c1ccccc1)c1ccccc1OC` (stereo not given), the outcome was inactive. Still for that read-out and setting: the value for `N#CC(c1ccc(Br)cc1)c1ccc2c(C(F)(F)F)cc(C(F)(F)F)nc2n1` (stereo not given) was “inactive”; that for `O=C(CCCCCNC(=O)c1ccc(O)c(-c2ccc(Cl)c(Cl)c2)c1)NCCN1CCCCC1` was “inactive”; that for `COc1ccc(NC(=O)N2CCN(CCCCCNC(=O)/C=C/c3ccc(C(F)(F)F)cc3)CC2)cc1Cl` was “inactive”. For the compound `O=C(Nc1ccc(Cn2ncc(N3CCCNCC3)c(Cl)c2=O)cc1)Nc1ccc(-c2ccccc2)cc1`, the outcome was inactive. Same read-out and setting: the value for `O=C(NCCc1ccc(Cl)c(Cl)c1)c1ccc(CNC(=O)c2ccc(O)c(-c3ccc(Cl)c(Cl)c3)c2)cc1` was “inactive”; that for `CC(=O)N1N=C(c2ccc(Cl)cc2)Sc2c1nc(C1CCCCC1)n2C(C)=O` was “inactive”; that for `CN1CCCN(Cc2ccc(-c3cccc(NC(=O)c4ccc(F)cc4)c3)cc2)CC1` was “inactive”. As for `NC(=O)COc1cccc2c1CCN(CCN1CCC(NC(=O)c3ccc(-c4ccc(Cl)cc4)cc3)CC1)C2`, the outcome was inactive. Still for that read-out and setting: under `C=C[C@H]1CN(CCCCCCC)CC[C@H]1CCN(C)c1ccnc2ccc(OC)cc12` stands “inactive”; under `CC(C)(C)CN1C(=O)C(c2ccccc2)(c2ccccc2)N=C1N`, “inactive”; under `CN(C)CCOc1cc(NC(=O)Nc2ccc(-c3ccncc3)c(C(F)(F)F)c2)ccc1Cl`, “inactive”.

In the case of `Cc1cc(NCCC(=O)NCCc2ccccc2)nc(NCCc2ccc(F)cc2)n1`, the outcome was inactive. On the same count and under the same terms, under `C[C@H](Cc1ccc(C[C@@H](C)NCC(O)c2cc(Cl)c(N)c(Cl)c2)cc1)NCC(O)c1cc(Cl)c(N)c(Cl)c1` (stereo not given in full) stands “inactive”; under `FC(F)(F)c1ccc2nccc(NN=Cc3ccc(Cl)cc3)c2c1`, “inactive”; under `Cc1cc(N[C@@H](Cc2ccccc2)C(=O)NC2CCCC2)nc(NCCc2cccs2)n1`, “inactive”. Same read-out and setting: under `N#Cc1cccc(NC(=O)Nc2ccc(CC(=O)N3CCc4cc(Cl)c(N5CCN(C/C=C/c6ccccc6)CC5)cc43)cc2)c1` stands “inactive”; under `O=C(Nc1ccc(CN2CCN(S(=O)(=O)c3ccc(Cl)s3)CC2)cc1)c1cccs1`, “inactive”. Same read-out and setting: under `CC(CCCCC(=O)Nc1ccc(C(F)(F)F)cc1)NCC(O)c1cccc(Cl)c1` (stereo not given) stands “inactive”. With `COc1ccc(NC(=O)c2cc(-c3ccc(NC(C)=O)cc3)cnc2N)cc1`, the result was inactive.

The target in the next assay is Plasmodium falciparum protein kinase 6 (PK6, PF3D7_1337100) (UniProt Q8IDW1). In words: PfPK6 kinase inhibitors, biochemical, TCAMS library (AID 1159586). The conditions noted are these: recombinant PfPK6, Kinase-Glo ATP depletion luminescence.
Sequence of Plasmodium falciparum protein kinase 6 (PK6, PF3D7_1337100) (Q8IDW1 1-305): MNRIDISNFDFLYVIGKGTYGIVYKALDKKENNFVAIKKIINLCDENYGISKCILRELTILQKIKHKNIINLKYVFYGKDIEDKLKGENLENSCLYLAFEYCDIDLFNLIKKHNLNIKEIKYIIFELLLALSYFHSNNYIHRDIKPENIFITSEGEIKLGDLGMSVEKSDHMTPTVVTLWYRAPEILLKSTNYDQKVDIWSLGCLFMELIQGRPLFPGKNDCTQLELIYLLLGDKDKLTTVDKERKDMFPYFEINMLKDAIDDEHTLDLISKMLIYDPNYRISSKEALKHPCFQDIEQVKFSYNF
In the case of `OC(CNc1ccnc(Nc2cccc(Cl)c2)n1)c1cccc(C(F)(F)F)c1` (stereo not given), the result was inactive. Still for that read-out and setting: the value for `CC1CN(Cc2cccc(-c3ccc(-c4nc5ccc(F)cc5[nH]4)cc3)c2)CC(C)O1` (stereo not given) was “inactive”; that for `COc1cc(F)c2ncc(Cl)c([C@H](O)CN3CCC(NCc4cc5c(cn4)OCCO5)CC3)c2c1` was “inactive”. Same read-out and setting: under `COc1ccc2nc(C)cc(NN=Cc3ccccc3Cl)c2c1` stands “inactive”. The same measure, in the same setting: under `Cn1nccc1C(=O)NCCNCc1ccc(-c2ccc(-c3nc4ccc(C(F)(F)F)cc4[nH]3)cc2)cc1` stands “inactive”; under `COc1ccccc1C1CCN(C2CCC(NC(=O)/C=C/c3cc(F)cc(F)c3)CC2)CC1` (stereo not given), “inactive”; under `CN(C)CCCOc1ccc(CCCCc2ccc(Cl)cc2C(=O)c2ccccc2)cc1`, “inactive”. Take `O=C(C=Cc1ccc(C(=O)Nc2ccc(C3=NCCN3)cc2)cc1)Nc1ccc(C2=NCCN2)cc1`: the result was inactive. Still for that read-out and setting: the value for `Cc1ccc2nc(C)cc(NC(=O)Nc3ccc(N(C)C)cc3)c2c1` was “inactive”; that for `CC(C)c1ccc(CN2CCCCC(NC(=O)c3cc(-c4ccccc4Cl)cs3)C2)cc1` (stereo not given) was “inactive”. As to `CCNc1cc(C(=O)N[C@@H](Cc2ccccc2)[C@H](O)CNCCc2ccccc2)cc(N2CCCC2=O)c1`, the outcome was inactive. Still for that read-out and setting: under `COc1cc(C(F)(F)F)c2cc(CNCCCNc3nc4ccccc4[nH]3)[nH]c2c1` stands “inactive”; under `FC(F)(F)c1cccc(CNCCCCCNCc2ccc(Cl)cc2)c1`, “inactive”; under `CC(=O)Nc1ccc(CN2Cc3ccc(NC(=O)Nc4ccc(Oc5ccccc5)cc4)cc3C2)s1`, “inactive”. Same read-out and setting: under `COCc1cccc(-c2cc(-c3ccc(S(C)(=O)=O)cc3)cnc2N)c1` stands “inactive”; under `CCCCCCCCNc1c2ccc(Cl)cc2nc2ccc(OC)cc12`, “inactive”; under `Oc1ccc(Cl)cc1CN1CCCC(COC(c2ccc(F)cc2)c2ccc(F)cc2)C1` (stereo not given), “inactive”. The same measure, in the same setting: under `CN1CCN(Cc2ccc(-c3cc4nccc(Nc5ccc(Oc6ccccc6)cc5)c4cc3Cl)o2)CC1` stands “inactive”. With `O=C(NCC1CCN(Cc2ccc(F)cc2)C1)c1cc(-c2cccc(C(F)(F)F)c2)cs1` (stereo not given), the outcome was inactive. Regarding `Cn1ccnc1S(=O)(=O)CCNCc1ccc(-c2ccc3ncnc(Nc4ccc(OCc5cccc(F)c5)c(Cl)c4)c3c2)o1`, the result was inactive.

On to `CCC(CC(NCCCCNC(=O)c1ccc(NC(=O)c2ccc(Cl)cc2)cc1)c1ccccc1)c1ccccc1OC` (stereo not given), for which the outcome was inactive. On the same count and under the same terms, the value for `N#CC(c1ccc(Br)cc1)c1ccc2c(C(F)(F)F)cc(C(F)(F)F)nc2n1` (stereo not given) was “inactive”. The same measure, in the same setting: the value for `O=C(CCCCCNC(=O)c1ccc(O)c(-c2ccc(Cl)c(Cl)c2)c1)NCCN1CCCCC1` was “inactive”; that for `COc1ccc(NC(=O)N2CCN(CCCCCNC(=O)/C=C/c3ccc(C(F)(F)F)cc3)CC2)cc1Cl` was “inactive”; that for `O=C(Nc1ccc(Cn2ncc(N3CCCNCC3)c(Cl)c2=O)cc1)Nc1ccc(-c2ccccc2)cc1` was “inactive”. For the compound `O=C(NCCc1ccc(Cl)c(Cl)c1)c1ccc(CNC(=O)c2ccc(O)c(-c3ccc(Cl)c(Cl)c3)c2)cc1`, the outcome was inactive.

For the compound `CC(=O)N1N=C(c2ccc(Cl)cc2)Sc2c1nc(C1CCCCC1)n2C(C)=O`, the result was inactive.

Take `CN1CCCN(Cc2ccc(-c3cccc(NC(=O)c4ccc(F)cc4)c3)cc2)CC1`: the outcome was inactive. Consider `NC(=O)COc1cccc2c1CCN(CCN1CCC(NC(=O)c3ccc(-c4ccc(Cl)cc4)cc3)CC1)C2`, for which the outcome was inactive. On to `C=C[C@H]1CN(CCCCCCC)CC[C@H]1CCN(C)c1ccnc2ccc(OC)cc12`, for which the outcome was inactive. On to `CC(C)(C)CN1C(=O)C(c2ccccc2)(c2ccccc2)N=C1N`, for which the result was inactive. As for `CN(C)CCOc1cc(NC(=O)Nc2ccc(-c3ccncc3)c(C(F)(F)F)c2)ccc1Cl`, the outcome was inactive. As for `Cc1cc(NCCC(=O)NCCc2ccccc2)nc(NCCc2ccc(F)cc2)n1`, the result was inactive. For the compound `C[C@H](Cc1ccc(C[C@@H](C)NCC(O)c2cc(Cl)c(N)c(Cl)c2)cc1)NCC(O)c1cc(Cl)c(N)c(Cl)c1` (stereo not given in full), the result was inactive. As to `FC(F)(F)c1ccc2nccc(NN=Cc3ccc(Cl)cc3)c2c1`, the outcome was inactive. Still for that read-out and setting: under `Cc1cc(N[C@@H](Cc2ccccc2)C(=O)NC2CCCC2)nc(NCCc2cccs2)n1` stands “inactive”; under `N#Cc1cccc(NC(=O)Nc2ccc(CC(=O)N3CCc4cc(Cl)c(N5CCN(C/C=C/c6ccccc6)CC5)cc43)cc2)c1`, “inactive”. As to `O=C(Nc1ccc(CN2CCN(S(=O)(=O)c3ccc(Cl)s3)CC2)cc1)c1cccs1`, the outcome was inactive. Still for that read-out and setting: under `CC(CCCCC(=O)Nc1ccc(C(F)(F)F)cc1)NCC(O)c1cccc(Cl)c1` (stereo not given) stands “inactive”; under `COc1ccc(NC(=O)c2cc(-c3ccc(NC(C)=O)cc3)cnc2N)cc1`, “inactive”.
